# For some assays here: Potency and affinity values are given separately. Calls of active or inactive are those of the source. Entries that show only a call come without a potency. No rule for the calls is given here.
# Target: Plasmodium falciparum protein kinase 6 (PK6, PF3D7_1337100) (UniProt Q8IDW1)
# Experiment: PfPK6 kinase inhibitors, biochemical, TCAMS library (AID 1159586)
# Conditions: recombinant PfPK6, Kinase-Glo ATP depletion luminescence
# Chain of Plasmodium falciparum protein kinase 6 (PK6, PF3D7_1337100) (Q8IDW1 1-305): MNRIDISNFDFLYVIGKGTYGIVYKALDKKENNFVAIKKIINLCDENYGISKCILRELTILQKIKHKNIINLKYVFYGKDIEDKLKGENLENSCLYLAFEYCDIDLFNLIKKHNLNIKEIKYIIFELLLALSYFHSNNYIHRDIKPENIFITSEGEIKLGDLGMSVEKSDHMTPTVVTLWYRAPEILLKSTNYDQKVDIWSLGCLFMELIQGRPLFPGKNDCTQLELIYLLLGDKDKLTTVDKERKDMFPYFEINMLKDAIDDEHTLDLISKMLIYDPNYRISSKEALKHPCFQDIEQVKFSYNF
row,SMILES,outcome
1,COc1cc2nc(NCCc3ccccc3)nc(NCCCc3ccccc3)c2cc1OC,inactive
2,COc1cc(C(=O)N2CC[C@@H](CCN3CCC4(CC3)CN(S(C)(=O)=O)c3ccccc34)C[C@H]2Cc2ccc(Cl)c(Cl)c2)cc(OC)c1OC,inactive
3,COc1ccc(NC(=O)Nc2cccc(-c3cccc(-c4nc5ccc(F)cc5[nH]4)c3)c2)cc1,inactive
4,CCCc1ccc(S(=O)(=O)NC2CCN(C(=O)Nc3ccc(I)cc3)CC2)cc1,inactive
5,O=C(Nc1cccc(-c2ccc(-c3nc4ccc(F)cc4[nH]3)cc2)c1)c1ccncc1,inactive
6,Cc1ccc2c(NN=CC=Cc3ccccc3)cc(C)nc2c1,inactive
7,O=C1OC(c2ccccc2)(c2ccccn2)CN1C1CCN(Cc2cccn2-c2ccc(Cl)cc2)CC1 (stereo not given),inactive
8,CCN(CC)CCN(Cc1ccc(-c2ccc(C(F)(F)F)cc2)cc1)C(=O)Cn1c(CCc2cccc(F)c2F)nc(=O)c2ccc(C(F)(F)F)cc21,inactive
9,N#Cc1cncc(-c2nc3c(N4CCC(Cc5ccccc5)CC4)cccc3n2C2CCNC2)c1 (stereo not given),inactive
10,N#Cc1ccc(-c2cnc3ccc(NCc4ccc(S(N)(=O)=O)cc4)nn23)cc1,inactive
11,CCN(CC)CCN(Cc1ccc(-c2ccc(C(F)(F)F)cc2)cc1)C(=O)Cn1c(CCc2cc(F)cc(F)c2F)nc(=O)c2ccccc21,inactive
12,CC(C)c1cc(Oc2c(I)cc(CCCc3ncc[nH]3)cc2I)ccc1O,inactive
13,c1ccc2c(c1)ncc1c3ccccc3[nH]c21,inactive
14,CSc1ccc(CN2CCC(NC(=O)c3ccc(-c4ccc(N(C)C)cc4)s3)CC2)cc1,inactive
15,Cc1cc(NC(=O)Nc2cccc(N(C)C)c2)c2ccccc2n1,inactive
16,CN(CCN1CCCC1)c1nc2ccc(-n3cnc4cc(-c5ccc(Cl)cc5)sc4c3=O)cc2[nH]1,inactive
17,CC(C)n1c(C2CCN(CC3CCN(C(=O)/C=C/c4ccc(Cl)c(Cl)c4)CC3)CC2)nc2ccccc21,inactive
18,Cc1ccc(NC(=O)Nc2ccc(Cl)c(C(F)(F)F)c2)cc1-c1ccc(C(=O)Nc2ccncc2)cc1,inactive
19,O=S(=O)(c1cccc(C(F)(F)F)c1)N1CCC(CO)(Cc2cccc(C(F)(F)F)c2)CC1,inactive
20,CCOc1ccc(CCC(=O)O)cc1OCC,inactive

row,SMILES,outcome
1,COc1ccc2nccc([C@@H](O)CN3CCC(NCc4nc5c(C#N)cccc5[nH]4)CC3)c2c1,inactive
2,COc1ccc(C(O)CNC(C)CCc2ccccc2)cc1C(F)(F)F (stereo not given),inactive
3,COc1cccc2cc(C(=O)N[C@@H](CC(C)C)C(=O)N[C@H](/C=N/NC(=O)c3ccccc3)Cc3cnc[nH]3)oc12,inactive
4,O=C(NCc1cccc2ccccc12)C1CCCN(C(=O)c2ccc(O)c(-c3ccc(Cl)c(Cl)c3)c2)C1 (stereo not given),inactive
5,Cc1ccccc1C1CCN(C2CCC(NC(=O)c3cncc(-c4ccccc4)c3)CC2)CC1 (stereo not given),inactive
6,O=S(=O)(NC1CCN(c2ccnc3cc(Cl)ccc23)C1)c1ccc(C(F)(F)F)cc1 (stereo not given),inactive
7,O=C(Nc1ccc(OC2CCN(Cc3ccsc3)C2)c(Cl)c1)c1ccsc1 (stereo not given),inactive
8,O=C(CCc1cnc[nH]1)Nc1cccc(-c2ccc(-c3nc4ccccc4[nH]3)s2)c1,inactive
9,Cc1cccc2c3c([nH]c12)C1(CCN(CCc2ccccc2)CC1)NC(C(=O)NCc1ccccc1)C3 (stereo not given),inactive
10,Cc1cc(CNC(=O)c2ccc(-c3ccc(-c4nc5ccc(C(F)(F)F)cc5[nH]4)s3)cc2)on1,inactive
11,Oc1ccc(CCNc2nc(NCCOc3cccc4ccccc34)nc(N3CCNCC3)n2)cc1,inactive
12,Nc1c(Cl)cc(C(O)CNCCCCCCOCCc2ccc(CO)s2)cc1Cl (stereo not given),inactive
13,N#Cc1ccc(NC(=O)c2ccc(C(=O)NCCCCN3CCC(c4ccc5c(c4OCCOC4CCCCO4)CCCC5)CC3)cc2)cc1 (stereo not given),inactive
14,CCCc1cc(Cc2cnc(N)nc2N)cc(CCC)c1O,inactive
15,CCn1c(C)cc(C=C2SC(=Nc3ccccc3)NC2=O)c1C,inactive
16,COc1cccc(CNC(=O)[C@H]2CNCCN2C(=O)CCCc2ccccc2)c1,inactive
17,Clc1ccc(CNc2nc(NCCc3cnc[nH]3)nc(N3CCCC4CCCCC43)n2)cc1 (stereo not given),inactive
18,CS(=O)(=O)c1ccc(CNCc2cccc(-c3ccc(-c4nc5ccc(C(F)(F)F)cc5[nH]4)cc3)c2)cc1,inactive
19,O=C(NCc1cccc(C(F)(F)F)c1)C(c1cc2ccccc2o1)N1CCN(C(c2ccccc2)c2ccccc2)CC1 (stereo not given),inactive
20,CCOc1ccccc1C(=O)N1CCc2cc3nccc(N4CCN5CCC[C@H]5C4)c3cc21,inactive

# Target: Protein kinase 7 (PK7), Plasmodium falciparum 3D7 (PF3D7_0213400) (UniProt Q7YTF7)
# Experiment: inhibition of Plasmodium PK7 catalytic activity – biochemical, TCAMS antimalarial set, Kinase-Glo luminescence (AID 1159587)
# Conditions: recombinant PfPK7, Kinase-Glo ATP depletion luminescence
# Chain of Protein kinase 7 (PK7), Plasmodium falciparum 3D7 (PF3D7_0213400) (Q7YTF7 1-343): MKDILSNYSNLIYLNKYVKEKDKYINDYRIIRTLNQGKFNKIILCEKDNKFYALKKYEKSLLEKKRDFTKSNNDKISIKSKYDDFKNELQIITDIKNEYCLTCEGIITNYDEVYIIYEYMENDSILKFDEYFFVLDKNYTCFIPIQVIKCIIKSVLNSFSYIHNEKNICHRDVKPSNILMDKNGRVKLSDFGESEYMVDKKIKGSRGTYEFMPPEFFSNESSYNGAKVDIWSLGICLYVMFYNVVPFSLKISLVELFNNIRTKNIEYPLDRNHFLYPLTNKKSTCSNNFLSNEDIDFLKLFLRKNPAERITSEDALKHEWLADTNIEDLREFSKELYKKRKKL
row,SMILES,outcome
1,COc1cc2nc(NCCc3ccccc3)nc(NCCCc3ccccc3)c2cc1OC,inactive
2,COc1cc(C(=O)N2CC[C@@H](CCN3CCC4(CC3)CN(S(C)(=O)=O)c3ccccc34)C[C@H]2Cc2ccc(Cl)c(Cl)c2)cc(OC)c1OC,inactive
3,COc1ccc(NC(=O)Nc2cccc(-c3cccc(-c4nc5ccc(F)cc5[nH]4)c3)c2)cc1,inactive
4,CCCc1ccc(S(=O)(=O)NC2CCN(C(=O)Nc3ccc(I)cc3)CC2)cc1,inactive
5,O=C(Nc1cccc(-c2ccc(-c3nc4ccc(F)cc4[nH]3)cc2)c1)c1ccncc1,inactive
6,Cc1ccc2c(NN=CC=Cc3ccccc3)cc(C)nc2c1,inactive
7,O=C1OC(c2ccccc2)(c2ccccn2)CN1C1CCN(Cc2cccn2-c2ccc(Cl)cc2)CC1 (stereo not given),inactive
8,CCN(CC)CCN(Cc1ccc(-c2ccc(C(F)(F)F)cc2)cc1)C(=O)Cn1c(CCc2cccc(F)c2F)nc(=O)c2ccc(C(F)(F)F)cc21,inactive
9,N#Cc1cncc(-c2nc3c(N4CCC(Cc5ccccc5)CC4)cccc3n2C2CCNC2)c1 (stereo not given),inactive
10,N#Cc1ccc(-c2cnc3ccc(NCc4ccc(S(N)(=O)=O)cc4)nn23)cc1,inactive
11,CCN(CC)CCN(Cc1ccc(-c2ccc(C(F)(F)F)cc2)cc1)C(=O)Cn1c(CCc2cc(F)cc(F)c2F)nc(=O)c2ccccc21,inactive
12,CC(C)c1cc(Oc2c(I)cc(CCCc3ncc[nH]3)cc2I)ccc1O,inactive
13,c1ccc2c(c1)ncc1c3ccccc3[nH]c21,inactive
14,CSc1ccc(CN2CCC(NC(=O)c3ccc(-c4ccc(N(C)C)cc4)s3)CC2)cc1,inactive
15,Cc1cc(NC(=O)Nc2cccc(N(C)C)c2)c2ccccc2n1,inactive
16,CN(CCN1CCCC1)c1nc2ccc(-n3cnc4cc(-c5ccc(Cl)cc5)sc4c3=O)cc2[nH]1,inactive
17,CC(C)n1c(C2CCN(CC3CCN(C(=O)/C=C/c4ccc(Cl)c(Cl)c4)CC3)CC2)nc2ccccc21,inactive
18,Cc1ccc(NC(=O)Nc2ccc(Cl)c(C(F)(F)F)c2)cc1-c1ccc(C(=O)Nc2ccncc2)cc1,inactive
19,O=S(=O)(c1cccc(C(F)(F)F)c1)N1CCC(CO)(Cc2cccc(C(F)(F)F)c2)CC1,inactive
20,CCOc1ccc(CCC(=O)O)cc1OCC,inactive

row,SMILES,outcome
1,COc1ccc2nccc([C@@H](O)CN3CCC(NCc4nc5c(C#N)cccc5[nH]4)CC3)c2c1,inactive
2,COc1ccc(C(O)CNC(C)CCc2ccccc2)cc1C(F)(F)F (stereo not given),inactive
3,COc1cccc2cc(C(=O)N[C@@H](CC(C)C)C(=O)N[C@H](/C=N/NC(=O)c3ccccc3)Cc3cnc[nH]3)oc12,inactive
4,O=C(NCc1cccc2ccccc12)C1CCCN(C(=O)c2ccc(O)c(-c3ccc(Cl)c(Cl)c3)c2)C1 (stereo not given),inactive
5,Cc1ccccc1C1CCN(C2CCC(NC(=O)c3cncc(-c4ccccc4)c3)CC2)CC1 (stereo not given),inactive
6,O=S(=O)(NC1CCN(c2ccnc3cc(Cl)ccc23)C1)c1ccc(C(F)(F)F)cc1 (stereo not given),inactive
7,O=C(Nc1ccc(OC2CCN(Cc3ccsc3)C2)c(Cl)c1)c1ccsc1 (stereo not given),inactive
8,O=C(CCc1cnc[nH]1)Nc1cccc(-c2ccc(-c3nc4ccccc4[nH]3)s2)c1,inactive
9,Cc1cccc2c3c([nH]c12)C1(CCN(CCc2ccccc2)CC1)NC(C(=O)NCc1ccccc1)C3 (stereo not given),inactive
10,Cc1cc(CNC(=O)c2ccc(-c3ccc(-c4nc5ccc(C(F)(F)F)cc5[nH]4)s3)cc2)on1,inactive
11,Oc1ccc(CCNc2nc(NCCOc3cccc4ccccc34)nc(N3CCNCC3)n2)cc1,inactive
12,Nc1c(Cl)cc(C(O)CNCCCCCCOCCc2ccc(CO)s2)cc1Cl (stereo not given),inactive
13,N#Cc1ccc(NC(=O)c2ccc(C(=O)NCCCCN3CCC(c4ccc5c(c4OCCOC4CCCCO4)CCCC5)CC3)cc2)cc1 (stereo not given),inactive
14,CCCc1cc(Cc2cnc(N)nc2N)cc(CCC)c1O,inactive
15,CCn1c(C)cc(C=C2SC(=Nc3ccccc3)NC2=O)c1C,inactive
16,COc1cccc(CNC(=O)[C@H]2CNCCN2C(=O)CCCc2ccccc2)c1,inactive
17,Clc1ccc(CNc2nc(NCCc3cnc[nH]3)nc(N3CCCC4CCCCC43)n2)cc1 (stereo not given),inactive
18,CS(=O)(=O)c1ccc(CNCc2cccc(-c3ccc(-c4nc5ccc(C(F)(F)F)cc5[nH]4)cc3)c2)cc1,inactive
19,O=C(NCc1cccc(C(F)(F)F)c1)C(c1cc2ccccc2o1)N1CCN(C(c2ccccc2)c2ccccc2)CC1 (stereo not given),inactive
20,CCOc1ccccc1C(=O)N1CCc2cc3nccc(N4CCN5CCC[C@H]5C4)c3cc21,inactive
